Bioassay records as filed in PubChem BioAssay.
Compounds with a hit are over-represented: about 9.3% of the library has one in this group of screens.
VACV Venus inh – vaccinia inhibition (Venus reporter); Vaccinia virus Venus reporter expression, fluorescence; Potency, µM (top dose mostly 36.5 µM), without a hit: at the top dose activity change, negative = inhibition, actives largely listed as inhibitors; hit rate 0.46% among 330,000; AID 720580; calls by dose curve; tested in A549 cells; also: potency is read from the fitted curve at half-maximal effect; nearly all actives have a fitted effect of over 30% in size
Vaccinia mCherry – inhibitors of vaccinia virus infection (mCherry reporter signal); Potency, µM (highest dose often 36.5 µM), for inactives: at the highest dose activity change, negative = inhibition, hits mostly inhibitors; hit rate 0.63% among 310,000; Vaccinia virus mCherry reporter infection, fluorescence; calls by dose curve; tested in A549 cells; also: potency is read from the fitted curve at half-maximal effect; nearly all actives have a fitted effect of over 35% in size
HCV inhibitor – blocks hepatitis C virus. hit rate 3.4% among 340,000. Huh7.5.1 HCVcc-Cre infection, luciferase reporter, 44 h. Potency, µM (doses to about 41.8 µM), without a hit: at the top dose activity change, negative = inhibition, hits mostly inhibitors. AID 651820; also: potency is read from the fitted curve at half-maximal effect
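Antiviral activity was scored by luciferase reporter output from cells infected with HCVcc-Cre (~0.5 moi) in presence of compound, 44 h infection period, cells seeded 1,000/well 4 h prior.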
HCMV inh – human cytomegalovirus inhibition | HFF cells, HCMV-luciferase reporter, 72 h; active compounds read low | activity change, negative = inhibition, % at 57.5 µM | hit rate 4.5% among 410,000 | AID 1259415; in the data active = activity change below about -60%; inconclusive = no clear call, values can overlap the other calls; inactive = above about -39%
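Two-dose cell screen: HFF monolayers treated with compounds and infected with luciferase-expressing HCMV at 1 PFU/cell, 72 h at 37C, then lysed for luciferase measurement.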
Sm TGR block – S. mansoni TGR enzyme inhibition | purified TGR, DTNB reduction, TNB absorbance 405 nm | Q962Y6 | Potency, µM (titrated, usually from 114 µM), for inactives: at the top dose activity change, negative = inhibition, usual class: inhibitors | hit rate 3% among 360,000; also: potency is read from the fitted curve at half-maximal effect; nearly all actives have a fitted effect of over 60% in size
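TGR 20 nM + NADPH 100 uM (dispensed conc.), cpd preinc 15 min RT; start with NADPH (500 uM addition) then DTNB (15 mM addition). Kinetic TNB absorbance, 405 nm filter. Four-parameter Hill fit across titration.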
FMDV antiviral – antivirals against foot and mouth disease virus; FMDV antiviral cell-based qHTS; Potency, µM (series often up to 57.9 µM), without a hit: at the highest dose activity change, negative = inhibition, usual class: inhibitors; hit rate 1.2% among 410,000; AID 1159524; calls by dose curve; tested in HEK293T cells; also: read-out not given here; potency is read from the fitted curve at half-maximal effect; nearly all actives have a fitted effect of over 45% in size
Active calls of the source: *; i = inactive; ? = inconclusive; . = no result shown; [ ] = another dose, or the depositor's remark. Unless noted, calls follow the shape of the dose curve; as a rule, active = well fitted curve in the direction sought with a large enough effect; inconclusive = small, poorly fitted or top-dose-only effect, or another doubt; inactive = no such curve, though single readings can be large; an effect the other way counts as inactive or inconclusive. % is scaled to controls: 0 for no effect and ±100 for the full control effect.

SMILES | VACV Venus inh | Vaccinia mCherry | HCV inhibitor | HCMV inh | Sm TGR block | FMDV antiviral
COc1ccc(/C=C(\C#N)C(=O)OCC(=O)Nc2c(C)cccc2C)cc1 | -13% | i | 10% | -61* | 0% | -23%
Cc1ccc(-n2nc3c(=O)n(C(C)C(=O)NCCC4=CCCCC4)nc(C)c3c2C)cc1 (stereo not drawn) | . | . | 10µM* | -61* | -4% | 14µM*
O=C(CS(=O)(=O)c1ccc(F)cc1)Nc1nnc(-c2ccccc2Cl)o1 | -2% | -12% | -1%[8.37 µM] | -6 | -1% | -3%
CCOC(=O)C1(C(=O)OCC)N=C(c2ccccc2)C=C1c1ccccc1 | . | . | . | -33 | . | .
Cc1ccc(C)c(S(=O)(=O)NCc2ccc(C(=O)NCc3ccccn3)cc2)c1 | -23% | . | 22% | -14 | 6% | -20%
CCc1c(-c2ccccc2)ncn1Cc1cccc(-c2ccccc2)c1 | -23% | ? | . | -68* | . | ?
CCOC(=O)c1c(C)[nH]c(C(=O)CSc2ccccc2)c1C | -29% | . | ? | 35 | -11% | 21%
COC(=O)CCCSc1nccn1-c1ccccc1 | . | . | 11% | 142 | 0% | 14%
Cc1cc(N/N=C/c2ccc(Cl)cc2)nc(NCc2ccccc2)n1 | -11% | ? | 35µM* | -13 | 1% | -14%
CCCCOc1cccc(C(=O)Nc2ccccc2N2CCCC2)c1 | -3% | -11% | 13µM* | -11 | 2% | -17%
Cc1[nH]n(-c2ccccc2)c(=O)c1C(c1ccccc1C(=O)O)c1c(C)[nH]n(-c2ccccc2)c1=O | -10% | i | 15% | 20 | -1% | ?
O=C(NC1(C(F)(F)F)N=C2SCCN2C1=O)c1ccccc1 (stereo not drawn) | . | . | 5% | 16 | -2% | 8%
CCOC(=O)c1sc(=S)n(-c2ccccc2OC)c1N | 1% | . | -14% | 77 | 3% | -7%
Cc1ccc(-n2ncc3c(=O)[nH]c(SC(C)C)nc32)cc1 | -13% | -18% | ? | -96* | 4% | -20%
COc1cc(OC)cc(-n2c(=O)c3sccc3n(Cc3ccc(F)cc3)c2=O)c1 | -5% | -5% | . | -4 | 0% | -23%
CCOC(=O)C(C)Sc1nc2c(c(=O)[nH]c(=O)n2C)n1Cc1ccc(Cl)cc1 (stereo not drawn) | -6% | i | 2.8µM* | 43 | 3% | ?
O=C(C1CCCN1S(=O)(=O)c1cccc2nsnc12)N1CCN(c2ccc(F)cc2)CC1 (stereo not drawn) | . | . | -3% | -66* | -8% | -3%
CCO[C@H]1OC(C(=O)NCc2nc3ccccc3[nH]2)=C[C@@H](c2csc3ccccc23)[C@@H]1CCCO | -19% | 11% | 1µM* | 33 | 6% | 0%
Cc1ccc(NCc2cccn2-c2nnc(N3CCC(C(=O)NCCc4ccc(Cl)cc4)CC3)s2)cc1 | ? | ? | . | ? | 4% | 0%
O=C(N/N=C/c1ccccc1)c1c(O)c2ccccc2[nH]c1=O | -19% | -25% | ? | -92* | -6% | 1%
Cc1ccc(S(=O)(=O)c2nc(-c3cccc(C)c3)oc2N2CCN(c3ccccc3)CC2)cc1 | -7% | -5% | . | -1 | 10% | 0%
O=C(NC(Cc1cccc(F)c1)C(=O)O)C1CCCCC1 (stereo not drawn) | 5% | -11% | 2.8µM* | -4 | 4% | -14%
CCc1nnc(NC(=O)C2CC(=O)N(CCc3ccc(F)cc3)C2)s1 (stereo not drawn) | -6% | -6% | 8% | -64* | -2% | 2%
O=c1c2ccccc2ncn1CCCSc1ccccc1 | . | . | 18% | 28 | 14% | -54%
CC(=O)N1CCc2cc(Br)cc(S(=O)(=O)N3CCN(c4cc(C)ccc4C)CC3)c21 | 4% | -5% | . | -7 | 0% | -8%
CCOc1ccccc1CNCc1c(C(=O)O)n(Cc2ccccc2)c2cc(OC)ccc12 | 8% | 7% | . | 14 | -3% | 17%
CCOC(=O)COc1ccc2ccccc2c1/C=C/[N+](=O)[O-] | -8% | -18% | ? | -99* | ? | 13µM*
Cc1cc(C(=O)CCC(=O)Nc2cccc(F)c2)c(C)s1 | -14% | -1% | . | -8 | . | -1%
